Experimental data reported in PubChem BioAssay (NCI).
About 83,000 compounds went through this panel and 20% of them were active in at least one assay; those are over-represented in the sample as a whole.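 How to read the values: 0–100, growth inhibition (40 = 60% inhibited); 0, no net growth; -100 to 0, cell death (-40 = 40% of starting cells died; -100 = all dead).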 Values without a mark were called inactive. Active and inactive are the calls of the source. Rule for the calls: active = growth percent below 10; inactive = the rest.

What was measured:
Assay in all cases: NCI-60 one-dose screen, 48 h (100 = growth as untreated, 0 = no growth, -100 = all killed)
Details in all cases: 10 µM unless noted
[1] = test system: SR leukemia
[2] = test system: RPMI-8226 leukemia
[3] = test system: OVCAR-8 ovarian
[4] = test system: OVCAR-5 ovarian
[5] = test system: OVCAR-4 ovarian
[6] = test system: SK-OV-3 ovarian
[7] = test system: IGROV1 ovarian
[8] = test system: OVCAR-3 ovarian
[9] = test system: HS 578T breast
[10] = test system: NCI/ADR-RES ovarian
[11] = test system: T-47D breast
[12] = test system: BT-549 breast
[13] = test system: MDA-MB-435 melanoma
[14] = test system: SW-620 colon
[15] = test system: MCF7 breast
[16] = test system: HCT-116 colon
[17] = test system: HCC-2998 colon
[18] = test system: KM12 colon

Row | Compound | growth [1] | growth [2] | growth [3] [%] | growth [4] [%] | growth [5] | growth [6] | growth [7] [%] | growth [8] [%] | growth [9] | growth [10] | growth [11] | growth [12] | growth [13] | growth [14] | growth [15] | growth [16] | growth [17] | growth [18] [%]
1 | COc1ccc(C(=O)OC2C(OC3C(O)COC(O[C@H]4C[C@H]5[C@@H]6CC=C7C[C@@H](O)CC[C@]7(C)[C@H]6CC[C@]5(C)[C@H]4[C@H](C)C(=O)CCC(C)C)C3OC(C)=O)OCC(O)C2O)cc1 (stereo partly specified) | -8.55% (active) | -29.1% (active) | 19.3 | 21.6 | 52.1% | -44.1% (active) | 28.3 | 53.4 | -29.3% (active) | 60.1% | 2.99% (active) | -8.64% (active) | -47.4% (active) | -57.3% (active) | -30.8% (active) | 1.33% (active) | 52.9% | 24.1
2 | Nc1c(C(=O)Nc2cccc(Cl)c2)sc2nc3c(cc12)C(=O)CCC3 | 39.1% | 51.8% | 75.3 | 58.3 | 60.4% | 35.2% | 52.4 | 10.3 | 4.53% (active) | 17.7% | 52.9% | 66.4% | -39.1% (active) | 31.3% | 16.7% | 27.4% | 8.27% (active) | 21.6
3 | c1ccc(-c2nnn(-c3ccccc3)n2)cc1 | 89% | 98.6% | 107 | 105 | 106% | 106% | 104 | 111 | 112% | 116% | 108% | 87.5% | 106% | 113% | 71% | 97.3% | 107% | 107
4 | O=C1CCCN1C(O)CCN(Cc1ccccc1)Cc1ccc(Cl)cc1 (stereo unspecified) | 83% | 98.5% | 96.7 | 99.2 | 103% | 101% | 100 | 108 | 104% | 106% | 99.6% | 105% | 103% | 100% | 94.1% | 96.7% | 108% | 105
5 | COc1cc(OC)c2sc(-c3ccc(-n4cncc4-c4ccc(OC)c(N)c4)cc3)nc2c1 | 73.8% | 51.8% | 84.3 | 101 | 78% | 123% | 98.2 | 77.4 | 94.1% | 77.4% | 77.2% | 75.2% | 68.8% | 89.1% | 67.3% | 66% | 91.8% | 77.7
6 | CC(C)(c1ccccc1)c1cc(O)c(C(C)(C)c2ccccc2)cc1O | 18.5% | 9.65% (active) | 45.6 | 78.8 | 30.8% | 43.1% | 42.4 | 38.9 | 47.4% | 43.7% | -0.998% (active) | 20.6% | 35.1% | 31.3% | 12.3% | 9.74% (active) | 61% | 19.4
7 | Cc1cc(-c2ccccc2)on1 | 87.3% | 108% | 106 | 106 | 102% | 93.1% | 98.1 | 112 | 104% | 105% | 96% | 119% | 107% | 109% | 106% | 101% | 111% | 106
8 | CCN(CC)CC(=O)Nc1c(C)cc(C(=O)NN)cc1C | 88.7% | 120% | 107 | 103 | 99.4% | 98.7% | 88.9 | 100 | 91.1% | 98.5% | 90.8% | 117% | 101% | 101% | 98.3% | 102% | 107% | 98.9
9 | CC[C@H](C)[C@H](N)C(=O)O | 90.7% | 104% | 107 | 97.7 | 109% | 107% | 106 | 111 | 91.7% | 104% | 104% | 108% | 98.8% | 103% | 103% | 115% | 106% | 99.5
10 | C[C@@H]1CC2C3CCC4=CC(=O)C=C[C@]4(C)[C@@]3(Cl)[C@@H](O)C[C@]2(C)[C@@]1(OC(=O)c1ccco1)C(=O)CCl (stereo partly specified) | 54.6% | 55.9% | 53 | 83.1 | 67.7% | 54.1% | 76.3 | 89.3 | 67.2% | 39.9% | 97.1% | 27.9% | 73.4% | 95.3% | 58.9% | 57.4% | 75.9% | 76.9
11 | O=C(Nc1ccc(Br)cc1)Nc1cccc(Br)c1 | 38% | 8.97% (active) | 48.8 | 76.8 | 28.8% | 75.2% | 25.5 | 16.2 | 76% | 46.4% | -10.5% (active) | 58.2% | 47.4% | 29% | 13.3% | 27.5% | 27.6% | 13.2
12 | O=C1/C(=C/c2cc(F)cc(F)c2)Cc2cc(F)cc(F)c21 | 62.8% | 94.1% | 111 | 96.6 | 110% | 111% | 93.2 | 94.9 | 90.5% | 98.2% | 107% | 96.5% | 94.8% | 99.2% | 56.7% | 79.8% | 105% | 92.6
13 | O=C(/C=C/c1ccc(F)cc1)N1CCN(C(=O)/C=C/c2ccc(C(F)(F)F)cc2)CC1 | 114% | 124% | 105 | 109 | 116% | 118% | 122 | 113 | 123% | 113% | 113% | 115% | 104% | 106% | 98.2% | 98% | 102% | 108
14 | COc1ccc2[nH]cc(C3(c4c[nH]c5ccc(OC)cc45)C(=O)Nc4ccc(Cl)cc43)c2c1 | 7.95% (active) | 36.4% | 90.4 | 89.1 | 79.6% | 93.4% | 50 | 61.9 | 65.4% | 90.1% | 76.4% | 93.7% | 23.3% | 30% | 61.7% | 64.3% | 58% | 14.8
15 | CC(C)CCSc1nc(Nc2ccccc2)c(C#N)c(-c2ccc(F)cc2)n1 | 37.4% | 50% | 42.2 | 83.8 | -18% (active) | 67.2% | 33.5 | 28.8 | 49.5% | 56.8% | 46.5% | 79% | 82.5% | 46.5% | 65.2% | 24% | 83.1% | 84.8
16 | O=C(CC(=O)c1ccccc1F)Nc1ccc([N+](=O)[O-])cc1 | 77.7% | 68.4% | 97.4 | 104 | 92.8% | 108% | 97.9 | 109 | 110% | 103% | 82.5% | 89.7% | 88.3% | 109% | 81.3% | 90.5% | 103% | 99.8
17 | Oc1c(C(Nc2ccccc2Br)c2ccccc2)ccc2cccnc12 (stereo unspecified) | 1.95% (active) | 45.8% | 23.5 | 44.5 | 31.4% | 35.2% | 20.1 | 32.8 | 59.2% | 2.07% (active) | 29.9% | 28.3% | 35.7% | 33.7% | 21% | 20% | 30.1% | 32.3
